Measured values taken from PubChem BioAssay (Tox21).
Records with an inconclusive call do not appear. A call without a number means that no potency is given here. Calls of active or inactive are those of the source. The call rests on the fitted dose curve; in most records, active means well fitted cell-killing curve with a large enough effect in the repeat runs; inconclusive means weak or mixed curves, or effect the other way; inactive means flat fitted curve, though single readings scatter.

What was measured:
[1] = cAMP Responsive Elements (CRE) small molecule antagonists, cell-based qHTS assay: qHTS cell viability counter screen (AID 2060913); further: nearly all actives have a fitted effect of over 40% in size
In short: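 Viability of NKH477-stimulated (0.25 uM final) CRE-bla HEK293T cells is measured by CellTiter-Glo luminescence following 3 hrs compound exposure at 37 C.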

[2] = cAMP Responsive Elements (CRE) small molecule agonists, cell-based qHTS assay: qHTS cell viability counter screen (AID 2060914); further: nearly all actives have a fitted effect of over 50% in size
In short: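 In the same wells as the reporter read, viability of CRE-bla HEK 293T cells was quantified by CellTiter-Glo luminescence after a 3 h compound exposure.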
Potency means the concentration at half of the fitted maximal effect.

CNC(=O)Oc1ccccc1OC(C)C
Potency [1]: inactive | Potency [2]: inactive

CN(C)c1ccc(N=O)cc1
Potency [1]: inactive | Potency [2]: inactive

O=C(CCCN1CCC(n2c(=O)[nH]c3ccccc32)CC1)c1ccc(F)cc1
Potency [1]: inactive | Potency [2]: inactive

CC(C)OS(C)(=O)=O
Potency [1]: inactive | Potency [2]: inactive

CN(C)c1nc(=O)n(C2CCCCC2)c(=O)n1C
Potency [1]: inactive | Potency [2]: inactive

COc1ccc(OC)c(CC(C)N)c1 (stereo not given)
Potency [1]: inactive | Potency [2]: inactive

NC(=O)CF
Potency [1]: inactive | Potency [2]: inactive

CCC(C)(c1ccc(O)cc1)c1ccc(O)cc1
Potency [1]: inactive | Potency [2]: inactive

COc1cc(C=O)cc2c1[C@H](COC(N)=O)[C@]1(OC(C)=O)ON2C[C@H]2[C@@H]1N2C(C)=O
Potency [1]: inactive | Potency [2]: inactive

CC(=O)C(Cl)(Cl)Cl
Potency [1]: 26.4 µM (active) | Potency [2]: inactive

CC1(C)COP(Oc2ccccc2)OC1
Potency [1]: inactive | Potency [2]: inactive

c1ccc(-c2cccc(-c3ccccc3)c2)cc1
Potency [1]: inactive | Potency [2]: inactive

c1ccc2c(c1)CCCC2
Potency [1]: inactive | Potency [2]: inactive

O=S(=O)(Cl)c1ccccc1
Potency [1]: inactive | Potency [2]: inactive

CCC[CH2][Sn]([CH2]CCC)([CH2]CCC)[O]C(=O)c1ccccc1
Potency [1]: 5.7 µM (active) | Potency [2]: 5.45 µM (active)

CC(Oc1ccc(Cl)cc1Cl)C(=O)O (stereo not given)
Potency [1]: inactive | Potency [2]: inactive

COc1cc(CC(C)N)cc(OC)c1OC (stereo not given)
Potency [1]: inactive | Potency [2]: inactive

CC1C(=O)C[C@]2(C(C)C)C[C@H]12 (stereo not given in full)
Potency [1]: inactive | Potency [2]: inactive

Nc1cnn(-c2ccccc2)c(=O)c1Cl
Potency [1]: inactive | Potency [2]: inactive

N#Cc1c2ccccc2cc2ccccc12
Potency [1]: inactive | Potency [2]: inactive

CC(C)(C)C(=O)Cl
Potency [1]: inactive | Potency [2]: inactive

BrCCCCCCBr
Potency [1]: inactive | Potency [2]: inactive

COC(=O)[C@@H](N)CCCN/C(N)=N/[N+](=O)[O-]
Potency [1]: inactive | Potency [2]: inactive

ClCc1cccnc1
Potency [1]: inactive | Potency [2]: inactive

Cc1cnc(C2=NC(C)(C(C)C)C(=O)N2)c(C(=O)O)c1 (stereo not given)
Potency [1]: inactive | Potency [2]: inactive

Clc1cccc(N2CCNCC2)c1
Potency [1]: inactive | Potency [2]: inactive

CC(C)(C)C(=O)C(Cl)Cl
Potency [1]: inactive | Potency [2]: inactive

Nc1ccc(N=Nc2ccc(-c3ccc(N=Nc4c(S(=O)(=O)O)cc5cc(S(=O)(=O)O)c(N=Nc6ccccc6)c(O)c5c4N)cc3)cc2)c(N)c1
Potency [1]: inactive | Potency [2]: inactive

Clc1ccccc1
Potency [1]: inactive | Potency [2]: inactive

Nc1ccc([As](=O)(O)O)cc1
Potency [1]: inactive | Potency [2]: inactive

Cn1cc(-c2ccccc2)c(=O)c(-c2cccc(C(F)(F)F)c2)c1
Potency [1]: inactive | Potency [2]: inactive

O=c1[nH]c2ccccc2n1C1CCNCC1
Potency [1]: inactive | Potency [2]: 0.266 µM (active)

CCSC(=O)N1CCCCCC1
Potency [1]: inactive | Potency [2]: inactive

Cc1cc(C)c(C2=C(OC(=O)CC(C)(C)C)C3(CCCC3)OC2=O)c(C)c1
Potency [1]: inactive | Potency [2]: inactive

Oc1ccccc1Br
Potency [1]: inactive | Potency [2]: inactive

CN1C(=S)CN=C(c2ccccc2)c2cc(Cl)ccc21
Potency [1]: inactive | Potency [2]: inactive

CC(COc1ccc(Oc2ccccc2)cc1)Oc1ccccn1 (stereo not given)
Potency [1]: inactive | Potency [2]: inactive

c1ccc2sc(SNC3CCCCC3)nc2c1
Potency [1]: inactive | Potency [2]: inactive

O=C(O)c1ccccc1O
Potency [1]: inactive | Potency [2]: inactive

CCN(CC)N=O
Potency [1]: inactive | Potency [2]: inactive

c1ccc(C2CC2)c(OCC2=NCCN2)c1
Potency [1]: inactive | Potency [2]: inactive

O=C(O)C(Br)(Br)Br
Potency [1]: inactive | Potency [2]: inactive

O=C(C(Cl)(Cl)Cl)C(Cl)(Cl)Cl
Potency [1]: inactive | Potency [2]: inactive

C[C@]12CC[C@H]3[C@@H](CCC4=CC(=O)CC[C@@H]43)[C@@H]1CC[C@@H]2O
Potency [1]: inactive | Potency [2]: inactive

C1=CCC=C1
Potency [1]: inactive | Potency [2]: inactive

CCN(CC)C(=O)C(C)Oc1cccc2ccccc12 (stereo not given)
Potency [1]: inactive | Potency [2]: inactive

CCCCN(CCCCO)N=O
Potency [1]: inactive | Potency [2]: inactive

O=C(O)CCCCCCNC1c2ccccc2CCc2ccccc21
Potency [1]: inactive | Potency [2]: inactive

COP(=S)(Oc1cc(Cl)c(Br)cc1Cl)c1ccccc1 (stereo not given)
Potency [1]: inactive | Potency [2]: inactive

CNC(=O)O/N=C(\SC)C(=O)N(C)C
Potency [1]: inactive | Potency [2]: inactive

Nn1cnnc1
Potency [1]: inactive | Potency [2]: inactive

CON(C)C(=O)Nc1ccc(Cl)c(Cl)c1
Potency [1]: inactive | Potency [2]: inactive

CCCSC(=O)Cl
Potency [1]: inactive | Potency [2]: inactive

CNC(=O)CSP(=S)(OC)OC
Potency [1]: inactive | Potency [2]: inactive

CCC1(CC)C(=O)NC(=O)NC1=O
Potency [1]: inactive | Potency [2]: inactive

CCn1cc[n+](C)c1
Potency [1]: inactive | Potency [2]: inactive

C[C@H]1C(=O)O[C@@H]2CCN3CC=C(COC(=O)[C@](C)(O)[C@]1(C)O)[C@H]23
Potency [1]: inactive | Potency [2]: inactive

CC(C)=CC1C(C(=O)OCc2coc(Cc3ccccc3)c2)C1(C)C (stereo not given)
Potency [1]: inactive | Potency [2]: inactive

CN/C(=N\[N+](=O)[O-])NCc1cnc(Cl)s1
Potency [1]: inactive | Potency [2]: inactive

C(COCC1CO1)OCC1CO1 (stereo not given)
Potency [1]: inactive | Potency [2]: inactive
